Laboratory results published in PubChem BioAssay (EPA / NIEHS).
Active and inactive are the calls of the source. The calls were made as follows: active = hit-call score of the fitted dose curve at least 0.9, where 1 is the maximum; inactive = score below 0.9.

Columns and labels:
[1] = read-out: Vascular endothelial growth factor receptor 2 (Homo sapiens) (UniProt P35968); test: BSK_4H_VEGFRII: BioMAP Diversity Plus: 4H Assay for Vascular endothelial growth factor receptor 2 (VEGFR2) Biomarker Activity (AID 2283031); details: primary human endothelial cells (HUVEC); actives raise or lower the signal;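 as to AC50: cell-surface VEGFR2 protein level quantified by ELISA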
How it was run: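 Primary human umbilical vein endothelial cells (4H system), 24 h exposure; cell-surface VEGFR2 measured by ELISA. Bidirectional fitting versus DMSO; cytotoxicity checked in parallel by SRB total-protein staining.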

[2] = read-out: Vascular cell adhesion molecule 1 (VCAM1), VCAM1 (gene 7412); test: BSK_4H_VCAM1: BioMAP Diversity Plus: 4H Assay for Vascular cell adhesion molecule 1 (VCAM1) Biomarker Activity (AID 2283033); details: primary human endothelial cells (HUVEC); actives raise or lower the signal
How it was run: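 Chemicals are added to primary human umbilical vein endothelial cells. After 24 h, VCAM-1 levels are measured by ELISA. Values come from bidirectional fitting referenced to DMSO.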

[3] = read-out: Interferon-gamma inducible Protein 10 (IP10), CXCL10 (gene 3627); test: BSK_BE3C_IP10: BioMAP Diversity Plus: BE3C Assay for Interferon-gamma inducible Protein 10 (IP10) Biomarker Activity (AID 2283034); details: primary human bronchial epithelial cells; actives raise or lower the signal
How it was run: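 IP-10 quantified by ELISA serves as the endpoint. Cells: primary human bronchial epithelium, read 24 h after compound addition. Activity is derived by bidirectional fitting with DMSO as negative control.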

[4] = read-out: Monokine induced gamma interferon (MIG), CXCL9 (gene 4283); test: BSK_BE3C_MIG: BioMAP Diversity Plus: BE3C Assay for Monokine induced gamma interferon (MIG) Biomarker Activity (AID 2283035); details: primary human bronchial epithelial cells; actives raise or lower the signal
How it was run: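 hu bronchial epithelial 1° cells, 24 h cpd; MIG by ELISA; bidirectional fit, DMSO = baseline.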

[5] = read-out: Transforming growth factor beta 1 (TGFb1), TGFB1 (gene 7040); test: BSK_BE3C_TGFb1: BioMAP Diversity Plus: BE3C Assay for Transforming growth factor beta 1 (TGFb1) Biomarker Activity (AID 2283036;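 also: TGF-b1 protein level measured by ELISA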); details: primary human bronchial epithelial cells; actives raise or lower the signal
How it was run: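 Bronchial epithelial primary cells are treated with test chemical, then TGF-b1 is quantified by ELISA after 24 hours. Values derive from bidirectional fitting against DMSO, with cytotoxicity checked by SRB staining in parallel cultures.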

[6] = read-out: Plasminogen activator inhibitor-1 (PAI1), SERPINE1 (gene 5054); test: BSK_BE3C_PAI1: BioMAP Diversity Plus: BE3C Assay for Plasminogen activator inhibitor-1 (PAI1) Biomarker Activity (AID 2283037); details: primary human bronchial epithelial cells; actives raise or lower the signal
How it was run: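 Values derive from bidirectional fitting against DMSO baseline of PAI-1 levels, measured by ELISA in human bronchial epithelial cells 24 h after compound addition.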

[7] = read-out: urokinase plasminogen activator (uPA), PLAU (gene 5328); test: BSK_BE3C_uPA: BioMAP Diversity Plus: BE3C Assay for urokinase plasminogen activator (uPA) Biomarker Activity (AID 2283038); details: primary human bronchial epithelial cells; actives raise or lower the signal;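 also: uPA protein level quantified by ELISA in cell cultures; uPA read one day after compound addition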
How it was run: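 Primary human bronchial epithelial cells, uPA measured by ELISA 24 h after dosing. Bidirectional change relative to DMSO; cytotoxicity checked in parallel cultures by sulforhodamine B total-protein staining.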

[8] = read-out: Urokinase-type plasminogen activator receptor (uPAR), PLAUR (gene 5329); test: BSK_BE3C_uPAR: BioMAP Diversity Plus: BE3C Assay for Urokinase-type plasminogen activator receptor (uPAR) Biomarker Activity (AID 2283039); details: primary human bronchial epithelial cells; actives raise or lower the signal
How it was run: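 Steps: dose human primary bronchial epithelial cells, incubate 24 h, measure uPAR by ELISA, then fit gain- or loss-of-signal response bidirectionally relative to DMSO.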

[9] = read-out: Interleukin-6 (IL6), IL6 (gene 3569); test: BSK_CASM3C_IL6: BioMAP Diversity Plus: CASM3C Assay for Interleukin-6 (IL6) Biomarker Activity for (AID 2283040); details: primary human coronary artery smooth muscle cells; actives raise or lower the signal
[10] = read-out: Interleukin-8 (IL8), CXCL8 (gene 3576); test: BSK_CASM3C_IL8: BioMAP Diversity Plus: CASM3C Assay for Interleukin-8 (IL8) Biomarker Activity (AID 2283042); details: primary human coronary artery smooth muscle cells; actives raise or lower the signal;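 also: IL-8 protein level quantified by ELISA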
[11] = read-out: Human Leukocyte Antigen - DR isotype (HLADR), HLA-DRA (gene 3122); test: BSK_CASM3C_HLADR: BioMAP Diversity Plus: CASM3C Assay for Human Leukocyte Antigen - DR isotype (HLADR) Biomarker Activity (AID 2283043); details: primary human coronary artery smooth muscle cells; actives raise or lower the signal;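 also: cell-surface HLA-DR protein level quantified by ELISA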
[12] = read-out: Macrophage colony-stimulating factor (MCSF), CSF1 (gene 1435); test: BSK_CASM3C_MCSF: BioMAP Diversity Plus: CASM3C Assay for Macrophage colony-stimulating factor (MCSF) Biomarker Activity (AID 2283044); details: primary human coronary artery smooth muscle cells; actives raise or lower the signal;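 also: M-CSF protein amount quantified by ELISA after 24 h exposure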
[13] = read-out: Low-density lipoprotein receptor (LDLR), LDLR (gene 3949); test: BSK_CASM3C_LDLR: BioMAP Diversity Plus: CASM3C Assay for Low-density lipoprotein receptor (LDLR) Biomarker Activity (AID 2283045); details: primary human coronary artery smooth muscle cells; actives raise or lower the signal;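 also: LDLR protein level on the cell surface quantified by ELISA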
[14] = read-out: Monocyte Chemoattractant Protein-1 (MCP1), CCL2 (gene 6347); test: BSK_CASM3C_MCP1: BioMAP Diversity Plus: CASM3C Assay for Monocyte Chemoattractant Protein-1 (MCP1) Biomarker Activity (AID 2283046); details: primary human coronary artery smooth muscle cells; actives raise or lower the signal;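 also: MCP-1 level quantified by ELISA 24 h after dosing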
[15] = BSK_CASM3C_Proliferation: Cell Proliferation Assessment in the BioMAP Diversity Plus: CASM3C Assay (AID 2283047); details: primary human coronary artery smooth muscle cells;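 also: sulforhodamine B total protein stain as relative cell number at 560 nm; sub-confluent cells exposed 48 h before staining; fitted both ways against DMSO so gain or loss of cell number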
[16] = read-out: Monokine induced gamma interferon (MIG), CXCL9 (gene 4283); test: BSK_CASM3C_MIG: BioMAP Diversity Plus: CASM3C Assay for Monokine induced gamma interferon (MIG) Biomarker Activity (AID 2283048); details: primary human coronary artery smooth muscle cells; actives raise or lower the signal;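 also: MIG protein level measured by ELISA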
[17] = read-out: serum amyloid A (SAA), SAA1 (gene 6288); test: BSK_CASM3C_SAA: BioMAP Diversity Plus: CASM3C Assay for serum amyloid A (SAA) Biomarker Activity (AID 2283049); details: primary human coronary artery smooth muscle cells; actives raise or lower the signal;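 also: SAA protein level quantified by ELISA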
[18] = BSK_CASM3C_SRB: Viability Assessment in the BioMAP Diversity Plus: CASM3C Assay (AID 2283050); details: primary human coronary artery smooth muscle cells;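 also: total protein by SRB staining as cytotoxicity measure in parallel cultures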
[19] = read-out: Tissue plasminogen activator (tPA), PLAT (gene 5327); test: BSK_BE3C_tPA: BioMAP Diversity Plus: BE3C Assay for Tissue plasminogen activator (tPA) Biomarker Activity (AID 2283041); details: primary human bronchial epithelial cells; actives raise or lower the signal;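 also: tPA level quantified by ELISA one day after compound addition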
How it was run: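 Gain- or loss-of-signal in tPA, measured by ELISA, derived by bidirectional fitting against DMSO. Cells: human primary bronchial epithelial; read at 24 h after chemical dosing.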

Measured: AC50

CC(=O)Nc1ccc(C(=O)CCl)cc1
active: [1] 9.38 µM | [2] 6.74 µM | [3] 25.6 µM | [4] 33.3 µM | [8] 31.7 µM | [9] 10.6 µM | [10] 12.6 µM | [11] 3.78 µM | [12] 8.22 µM | [13] 11.6 µM | [14] 8.38 µM | [15] 5.44 µM | [16] 8.96 µM | [18] 12.8 µM
inactive: [5] | [6] | [7] | [17]

C=C(C)C(=O)OCC(CC)(COC(=O)C(=C)C)COC(=O)C(=C)C
active: [2] 19.7 µM | [14] 4.8 µM
inactive: all other assays above

CC=Cc1ccc(OCC)c(O)c1
inactive: all assays above
